MITF inh: inhibitors of human MITF | inhibition, % at 2.6 µM | AlphaScreen MITF homodimerization, bead proximity signal | AID 1259374 | actives 0.91% (n = 650,000); in the data active = inhibition above about 50%;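 also: 0% = vehicle wells with protein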
Target sequence (O75030 whole entry, looked up): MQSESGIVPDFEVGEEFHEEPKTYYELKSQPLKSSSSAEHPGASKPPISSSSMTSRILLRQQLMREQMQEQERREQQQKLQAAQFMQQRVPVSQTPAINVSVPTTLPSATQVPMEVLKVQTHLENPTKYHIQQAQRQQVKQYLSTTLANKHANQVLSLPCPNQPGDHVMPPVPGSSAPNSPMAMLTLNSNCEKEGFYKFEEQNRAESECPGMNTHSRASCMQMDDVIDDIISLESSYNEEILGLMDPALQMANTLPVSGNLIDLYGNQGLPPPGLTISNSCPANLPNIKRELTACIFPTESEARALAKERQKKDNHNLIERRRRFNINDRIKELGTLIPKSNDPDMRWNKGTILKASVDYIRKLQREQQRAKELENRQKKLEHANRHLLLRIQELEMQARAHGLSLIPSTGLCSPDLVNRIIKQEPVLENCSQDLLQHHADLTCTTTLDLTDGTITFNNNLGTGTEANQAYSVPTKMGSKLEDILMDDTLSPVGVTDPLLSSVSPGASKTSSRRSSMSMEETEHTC
FBW7 activator: activators of human E3 ligase FBW7; Q969H0; AlphaScreen FBW7–phospho-cyclin E peptide binding, activator screen; normalized activity (activation), % at 26.1 µM; actives 0.13% (n = 650,000); AID 1259310; in the data active = normalized activity above about 1.9%;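 also: purified mutant Fbw7 with reduced substrate affinity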
TEAD-YAP block: TEAD-YAP interaction inhibition | actives 1.4% (n = 640,000) | HEK-TIYL cells, TEAD-Gal4/YAP UAS-luciferase luminescence | AID 1259422 | inhibition, % at 9.12 µM; in the data active = inhibition above about 32%;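 also: 0% = median of test compound wells and 100% = reference inhibitor wells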
GPR151 ag: human GPR151 activation | Q8TDV0 | PathHunter beta-arrestin GPR151 cells, luminescence | activation, % at 11.2 µM | actives 1% (n = 650,000) | AID 1508602; in the data active = activation above about 4.9%;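 also: 0% = median of compound wells and 100% = cells with positive control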
MITF inh conf: confirmation of human MITF inhibitors; inhibition, % at 2.6 µM; actives 16% (n = 4,700); AlphaScreen MITF homodimerization, biotin/His-MITF beads; shares compounds with MITF inh;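 active = inhibition above a cutoff derived from the DMSO control wells, cut at about 28% in these data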;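 also: 0% = MITF dimer wells with DMSO only; inhibitors lower the bead chemiluminescence by keeping MITF from dimerizing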
AlphaScreen DR: AlphaScreen optical interference, dose response counter-screen; IC50, µM; actives 6% (n = 480); shares compounds with MITF inh; AlphaScreen optical interference counterscreen, cell-free; call rule not given here
AS interf ctr: AlphaScreen optical interference, counter-screen. shares compounds with MITF inh. LysRS AlphaScreen counterscreen, signal interference, triplicate. inhibition, % at 2.6 µM. actives 7.6% (n = 4,700). AID 1259376;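 active = inhibition above a cutoff derived from the DMSO control wells, cut at about 30% in these data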
GPR151 conf act: human GPR151 activation, confirmation screen. shares compounds with GPR151 ag. GPR151 PathHunter beta-arrestin cells, luminescence, 90 min; % of EA-reagent control over plate median. activation, % at 11.2 µM. 6,700 tested, under 10 active. AID 1508609;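 active = mean percent activation across replicates above the confirmation screen cutoff of 4.91%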
GPR119 counter: counter-screen for GPR151 activators: effect on human GPR119; shares compounds with GPR151 ag; GPR119 PathHunter beta-arrestin cells, luminescence, 90 min; 0 = compound-well median, 100 = enzyme-acceptor control; activation, % at 11.2 µM; actives 0.3% (n = 6,700);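 active = mean percent activation in the counterscreen above 29.09%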;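 also: counterscreen on off-target GPR119 to flag nonselective hits from the GPR151 activator screen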
Numbers without * were called inactive. Rows were chosen to be rich in hits. Some 3.5% of all compounds tested hit in one or more screens of this group.

How did Cc1ccc(OCCCN2CCN(C)CC2)c([N+](=O)[O-])c1 do in these assays?
MITF inh: 76*; FBW7 activator: 0; TEAD-YAP block: 11; GPR151 ag: 5.2*; MITF inh conf: -7; AS interf ctr: -4; GPR151 conf act: 0; GPR119 counter: -6

What do the screens show for `CC(=O)c1ccc(NC(=O)CC(C)c2ccccc2)cc1` (centres undefined)?
MITF inh: 8; FBW7 activator: 0; TEAD-YAP block: -18; GPR151 ag: 2

What do the screens show for `COc1cc(C(=O)N2CCN(Cc3ccccc3C(F)(F)F)CC2)cc(OC)c1OC`?
MITF inh: 59*; FBW7 activator: 0; TEAD-YAP block: 6; GPR151 ag: 12*; MITF inh conf: 3; AS interf ctr: 10; GPR151 conf act: 1; GPR119 counter: 26

Results for CCOc1ccccc1/C=N/N=C1\NC(=O)C(CC(=O)O)S1 (centres undefined) ?
MITF inh: 14; FBW7 activator: 0; TEAD-YAP block: 6; GPR151 ag: 0

Results for COc1cc(C=O)cc(Cl)c1OC(C)C ?
MITF inh: -5; FBW7 activator: 0; TEAD-YAP block: 7; GPR151 ag: 0

Results for C=CCNCCOCCOc1ccc(OCC)cc1 ?
MITF inh: 51*; FBW7 activator: 2; TEAD-YAP block: 15; GPR151 ag: 6.0*; MITF inh conf: 49*; AlphaScreen DR: >6.5; AS interf ctr: 7; GPR151 conf act: 1; GPR119 counter: 1

How did O=C(CN1CCC(N2CCCCC2)CC1)Nc1ccccc1O do in these assays?
MITF inh: 52*; FBW7 activator: 0; TEAD-YAP block: 2; GPR151 ag: 5.7*; MITF inh conf: 8; AS interf ctr: 3; GPR151 conf act: 0; GPR119 counter: -2

Results for COC(=O)c1ccc(N2N=C(C)/C(=C/c3ccc(C)s3)C2=O)cc1 ?
MITF inh: -3; FBW7 activator: 0; TEAD-YAP block: 2; GPR151 ag: 0

What do the screens show for `COc1ccc(OC)c(CN2CCOCC2)c1`?
MITF inh: 1; FBW7 activator: 0; TEAD-YAP block: 3; GPR151 ag: -1

What do the screens show for `Cc1cc(O)c2c(c1)Cc1cccc(O)c1C2=O`?
MITF inh: 116*; FBW7 activator: 0; TEAD-YAP block: 2; GPR151 ag: 5.4*; MITF inh conf: 115*; AlphaScreen DR: >6.5; AS interf ctr: -25; GPR151 conf act: 1; GPR119 counter: -7

What do the screens show for `COc1cc(OC)c(OC)cc1CN1CCC(N2CCCCC2)CC1`?
MITF inh: 60*; FBW7 activator: 0; TEAD-YAP block: -7; GPR151 ag: 6.1*; MITF inh conf: 20; AS interf ctr: 17; GPR151 conf act: 0; GPR119 counter: 10

Results for O=C(O)c1ccc(N=c2oc3cc(O)ccc3cc2C(=O)Nc2ccccc2)cc1 ?
MITF inh: 8; FBW7 activator: 0; TEAD-YAP block: -8; GPR151 ag: -8

Results for COc1ccc(NC(=O)Nc2ccc(C(=O)N3CCCCC3)cc2)cc1 ?
MITF inh: 14; FBW7 activator: 1; TEAD-YAP block: -4; GPR151 ag: 12*; GPR151 conf act: 1; GPR119 counter: 3

How did COc1ccc(-c2cc(C(F)(F)F)n3nc(C(=O)Nc4ccc(Cl)c(C(F)(F)F)c4)cc3n2)cc1 do in these assays?
MITF inh: 3; FBW7 activator: 0; TEAD-YAP block: -3; GPR151 ag: 1

What do the screens show for `CCCN(CC1CC1)C(=O)C1CCN(Cc2ccc(C)cc2)CC1`?
MITF inh: 53*; FBW7 activator: 0; TEAD-YAP block: 3; GPR151 ag: 5.2*; MITF inh conf: 12; AS interf ctr: 7; GPR151 conf act: -1; GPR119 counter: -2

Bioassay records deposited in PubChem by The Scripps Research Institute Molecular Screening Center.
